Measured values reported in the supplement of paper PMC6555819.

What was measured:
Assay in all cases: PBM binding z-score (relative to random genomic background probes); higher = stronger binding; sequences stand for … in GC…GCGATTGACAGCGTAGAATGAAGG
[1] = test system: FXR:RXRa (NR concentration 270 nM, RXRa partner concentration 90 nM)
Outline: (§1)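 Antibodies against each partner of ligand-free nuclear receptor dimers (one per run) detected binding on custom Agilent 4×180K protein-binding microarrays after 1 h incubation. The double-stranded probes had 34-nt variable regions carrying direct-repeat seeds, single-nucleotide variants, half-site ablations and random human genomic background sequences. Binding z-scores, from regression-normalized fluorescence, use the random background probes as reference.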

[2] = test system: LXRa:RXRa (NR concentration 270 nM, RXRa partner concentration 90 nM)
Outline: as §1

[3] = test system: LXRa homodimer (NR concentration 270 nM)
Outline: as §1

[4] = test system: LXRb:RXRa (NR concentration 270 nM, RXRa partner concentration 90 nM)
Outline: as §1

[5] = test system: LXRb homodimer (NR concentration 270 nM)
Outline: as §1

[6] = test system: PPARa:RXRa (NR concentration 270 nM, RXRa partner concentration 90 nM)
Outline: as §1

[7] = test system: PPARg:RXRa (NR concentration 180 nM, RXRa partner concentration 90 nM)
Outline: as §1

[8] = test system: PPARg:RXRa 270nM:90nM, anti-RXR (NR concentration 270 nM, RXRa partner concentration 90 nM)
Outline: as §1

[9] = test system: PPARg:RXRa 30nM:10nM, anti-RXR (NR concentration 30 nM, RXRa partner concentration 10 nM)
Outline: as §1

[10] = test system: PPARg:RXRa 90nM:30nM, anti-RXR (NR concentration 90 nM, RXRa partner concentration 30 nM)
Outline: as §1

[11] = test system: PPARg:RXRa DBDmut IVT, anti-RXR (DBD mutation: RXRa K156A/R161A, NR concentration 270 nM, RXRa partner concentration 90 nM)
Outline: as §1

[12] = test system: PPARg:RXRa IVT, anti-PPARg (NR concentration 270 nM, RXRa partner concentration 90 nM)
Outline: as §1

[13] = test system: PPARg DBDmut:RXRa IVT, anti-PPARg (DBD mutation: PPARg1 K132A/R137A, NR concentration 270 nM, RXRa partner concentration 90 nM)
Outline: as §1

[14] = test system: PPARg DBDmut IVT, anti-PPARg (DBD mutation: PPARg1 K132A/R137A, NR concentration 270 nM)
Outline: as §1

[15] = test system: PPARg homodimer (NR concentration 180 nM)
Outline: as §1

[16] = test system: PXR:RXRa (NR concentration 270 nM, RXRa partner concentration 90 nM)
Outline: as §1

[17] = test system: PXR homodimer (NR concentration 270 nM)
Outline: as §1

[18] = test system: RARa:RXR (NR concentration 270 nM, RXRa partner concentration 90 nM)
Outline: as §1

[19] = test system: RARa homodimer (NR concentration 270 nM)
Outline: as §1

[20] = test system: RARb:RXRa (NR concentration 270 nM, RXRa partner concentration 90 nM)
Outline: as §1

Sequence	PBM binding z-score [1]	PBM binding z-score [2]	PBM binding z-score [3]	PBM binding z-score [4]	PBM binding z-score [5]	PBM binding z-score [6]	PBM binding z-score [7]	PBM binding z-score [8]	PBM binding z-score [9]	PBM binding z-score [10]	PBM binding z-score [11]	PBM binding z-score [12]	PBM binding z-score [13]	PBM binding z-score [14]	PBM binding z-score [15]	PBM binding z-score [16]	PBM binding z-score [17]	PBM binding z-score [18]	PBM binding z-score [19]	PBM binding z-score [20]
ATATGTAGGTTACATCCGGGTCATTGAGGCTATG	2.34	4.14	1.44	2.74	1.01	4.44	5.78	5.04	2.75	4.39	7.27	7.27	2.02	2.36	1.82	3.65	4.12	3.65	0.615	2.38
CCAGACAGGTCAGAAGGTAACTCAGCCTCGATTA	2.82	2.29	0.142	1.7	-0.0467	3.15	1.84	2.26	0.435	1.4	1.41	1.15	-0.393	-1.03	2.19	1.21	0.153	2.1	0.911	3.49
CGAACTAGGTCATTGACAGCACAGTGAATAGTAA	4.2	2.64	0.265	2.07	0.329	4.78	7.32	6.23	3.86	5.6	7.82	8.09	2.12	2.03	1.52	1.18	0.34	1.77	0.733	3.58
CGAACCAGGTCAGAACAGGACAGTGAAGGATGAT	2.83	1.68	0.0841	0.939	-0.216	2.43	2.14	1.88	0.485	1.32	3.56	3.58	0.325	-0.243	1.16	1.66	-0.119	1.4	0.21	3.05
ATCTCTAGGTAAAAGTTCAGTGACTCCCGAGGAT	1.09	2.16	1.64	1.38	0.749	4.12	8.08	8.15	8.38	8.98	2.54	3.69	1.46	1.46	1.59	2.36	1.59	1.97	0.841	2.39
CGTCCCAGGTCAAAGGTCAGTGAAGAGATGACGG	7.79	6.36	2.98	6.02	0.888	7.24	10.8	9.06	8.62	9.26	2.95	5.97	0.207	0.538	3.77	6.8	1.05	8.49	1.64	5.7
CAAACTAGGTCACGGAGGTCAAAGTCCGTGCGTA	7.4	6.23	6.45	5.9	1.36	6.83	10.4	8.3	7.09	8.25	8.69	9.3	5.33	6.03	5.85	6.63	10.4	7.02	2.61	5.34
AATACAGGCTCATCGTAGGCCAGAGTACGCACAG	-0.253	-0.407	-0.211	-0.712	-0.726	-0.569	0.784	-0.256	-0.133	-0.254	-0.148	-0.0891	0.24	-0.0374	-0.257	-0.568	-0.37	-0.622	0.466	-0.11
AGTCAACGTTCAGGACGAGGTAACGTAAAGCACG	-0.0969	-0.468	-0.628	-0.496	-0.581	-0.416	0.73	-0.278	-0.327	-0.0729	-0.667	-0.129	-0.279	-0.261	-0.431	-0.527	-0.514	0.104	-0.202	0.548
GCGACTTGGGCAAAGCAGGTTACCATAAGGTTGG	-0.371	-0.57	-0.467	-0.537	-1.29	0.243	0.451	-0.351	-0.654	-0.41	-0.00446	-0.245	-0.728	-1.56	-0.641	-0.189	-0.923	0.287	-1.35	-0.0319
TCTATTAGTTGAAGGGCACCCGACGAGTCCGTTT	0.72	0.953	0.3	0.709	0.846	0.943	0.172	2	3.71	2.96	2.29	0.553	0.299	1.3	1.25	0.824	1	0.844	1.45	1.36
GCTAGCAGGCCATTGGGGTCACTCAATGACGGGC	2.93	2.47	-0.298	3.06	-0.749	4.28	1.95	3.1	0.521	2.17	0.93	2.42	-0.918	-0.85	1.48	5.48	8.59	5.19	-0.69	3.01
AGTCAAAGTTCAGGACGGGGTAACGTAAAGCACG	4.41	4.06	1.34	2.69	1.48	3.58	4.9	5.07	2.19	4.12	0.312	2.3	1.25	1.24	1.87	3.66	1.28	3.45	1.36	4.13
ATATGTAGGTTACATCCGGGTCATTCAAGCTATG	2.46	4.38	1.74	3.45	0.746	4.7	6.29	5.22	2.73	4.53	7.38	7.61	3.54	2.95	2.2	3.81	1.61	4.07	0.831	2.43
GTTCCAAGGTGAATAGGTCGTTGATGAGTAGGCG	1.29	0.977	-0.00758	0.642	0.0158	2.24	1.16	1.94	0.65	1.07	2.09	2.89	-0.109	0.149	1.58	1.02	0.352	2.05	0.818	2.22
CCGACTGGGGCAAAGATTACCATACTCAGTACGA	-0.494	-0.583	-0.45	-0.138	-1.19	1.89	4.52	5.48	3.98	6.06	4.42	3.1	-0.00287	-0.543	0.462	-0.644	-0.342	-0.848	-0.293	0.284
GCATATAGGTAATACACGGTGAAAGTCCGATTGT	0.145	0.988	0.163	-0.0915	-0.496	0.9	0.912	0.806	0.349	0.684	3.87	2.67	0.895	1.01	0.267	0.213	0.115	0.564	0.666	-0.0307
TCGAGCAGGTTAGGGGCATTCAGAATGGCGTCGA	0.0413	0.102	-0.285	0.523	-0.591	0.89	-0.117	0.183	0.0683	0.228	0.212	-0.145	-1.03	-1.48	0.0489	0.241	-0.0165	0.385	-0.605	1.11
ATCCCTAGGTAACCAAGTTCAGTGAATGCCGAAC	0.476	1.09	1.1	0.956	0.382	0.985	0.276	0.246	-0.161	-0.0393	-0.197	0.606	-0.0937	0.0123	0.495	2.03	1.88	0.847	0.816	1.25
TAGCCTAGGTCTTGCGGGCCAGTATAGTGTCGGC	-0.844	-0.906	-0.807	-1.17	-1.2	-0.636	-0.663	-0.775	-0.745	-1.05	-0.581	-0.0643	-0.303	-0.84	-1.39	-1.05	-1.29	-0.863	-1.17	-0.327
TCTTGTAGATCAGTAGGTTAAGAAAGCTGGCCAA	0.172	0.646	0.128	0.552	0.098	1.12	0.0222	1.98	2.94	2.31	2.89	2.61	0.246	0.243	0.822	0.448	0.0641	0.921	0.433	0.272
GCGACTGAGGCAAAGCAGGTTACCATAAGGTTGG	-0.391	-0.493	-0.444	-0.567	-1.32	-0.0233	0.328	-0.42	-0.736	-0.693	0.099	-0.228	-1.27	-1.26	-0.646	-0.22	-0.398	0.0827	-0.323	-0.412
CCTGCTAGGACATGGTCAGCTAATCTACAGTATG	-0.435	-0.686	-0.63	-0.793	-0.639	-1.84	0.246	-0.764	-0.445	-0.928	0.152	-0.597	-0.458	-0.543	-0.902	-0.794	-0.746	-0.925	-0.734	0.0895
CTTACTGGGCCAAGGTCATTGATCAGTCAAAGCA	3.38	3.5	1.27	3.15	0.239	4.7	6.21	5.67	3.67	5.42	6.43	6.49	1.83	1.71	2.67	3.89	1.48	4.38	0.236	3.38
ACAGACAGGTGTTGAAGGTAACTCAGGCTATCAT	-0.0696	-0.375	-0.136	-0.298	-0.389	-0.0786	0.432	-0.232	-0.26	-0.54	-0.116	-0.388	-0.275	0.107	-0.0576	-0.158	0.379	0.0742	-0.513	-0.084
ACAGACTGGTGAGTGAAGGTAACTCAGCTGGACG	-0.31	-0.557	-0.264	-0.755	-0.871	-0.552	0.259	-0.5	-0.557	-0.438	-0.695	-0.409	-0.15	-0.348	0.0199	-0.565	-0.163	-0.434	-0.0964	-0.281
TCTTGTAGATCAACAGGAGGTGAAGAAAGATCGA	0.155	0.134	-0.343	0.298	-0.585	0.798	-0.0204	1.4	2.7	2.04	1.56	1.14	-0.0745	1.41	-0.39	0.179	-0.438	0.154	-0.0996	0.194
CGAACTAGGACAGAACAGGACAGTGAAGGATGAT	-0.286	-0.561	-0.364	-0.706	-0.58	-0.0263	1.23	0.13	0.00825	0.0847	3.37	2.51	0.329	1	-0.301	-0.366	-0.302	-0.649	0.312	0.117
CGTCCAAGGTCAATGCTACGTCAGTGAAAGCATT	6.6	4.58	0.394	3.37	0.412	4.89	3.32	4.18	1.44	3.3	3.21	3.16	1.41	-0.403	2.71	3.7	0.586	3.85	0.867	4.96
